Outcome and AC50 data for 4 compounds are collected here from PubChem BioAssay (EPA / NIEHS).

Assay [1] is described as follows: ACEA_ER_80hr: ACEA Biosciences xCELLigence Real-Time Cell Analysis on Estrogen Receptor Agonism for Proliferation (AID 2282667; active = hit-call score of the fitted dose curve at least 0.9, where 1 is the maximum). As to conditions: T47D proliferation, impedance (xCELLigence), 80 h. The procedure, abridged: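 Impedance readout (RT-CES) of T47D proliferation at 80 h post-dose; gain of signal vs DMSO baseline. Compounds: 8 conc, 1:4 serial, top 100 uM final, ≤0.5% DMSO; biological duplicate.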

A short description of assay [2]: ATG_CRE_CIS: Attagene CIS-FACTORIAL HepG2 Assay for human cAMP Responsive Element (CRE) binding protein 3 (AID 2282926). As to conditions: HepG2 CRE cis-reporter, Attagene multiplexed mRNA; actives raise or lower the signal. The procedure, abridged:
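Endogenous CRE-binding activity in HepG2 is reported through a cis-regulated transfected reporter. Following a day of exposure, mRNA levels are determined by reverse transcription PCR and fluorescent fragment analysis; fits run in both directions versus DMSO.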

Assay [3] concerns the target CCAAT/enhancer-binding protein beta (Homo sapiens) (UniProt P17676). Briefly: ATG_C_EBP_CIS: Attagene CIS-FACTORIAL HepG2 Assay for human CCAAT/Enhancer Binding Protein (C/EBP) beta (AID 2282927). Conditions: HepG2 Attagene cis-factorial transcription factor reporter; actives raise or lower the signal. In a few lines:
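Changes in reporter mRNA, rather than exogenous chimeric receptor activity, reflect native C/EBP signalling in transfected HepG2 cells dosed for 24 h; transcripts are detected by RT-PCR and capillary electrophoresis.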

Assay [4] can be described thus: ATG_CMV_CIS: Attagene CIS-FACTORIAL HepG2 Assay for human CMV (Internal Marker) (AID 2282928).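 Also: endpoint acts as a background internal control marker rather than a target.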 As to conditions: HepG2 CMV promoter reporter, transcription factor profiling; actives raise or lower the signal. The procedure, abridged: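 After transient transfection of HepG2 with reporter transcription units driven by cis-regulatory promoters, cells receive test chemical for 24 h. Labeled reporter amplicons, digested with HpaI, are sized and quantified by capillary electrophoresis against DMSO.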

A short description of assay [5]: ATG_DR4_LXR_CIS: Attagene CIS-FACTORIAL HepG2 Assay for human Liver X Receptor (LXR), DR4 submotif (AID 2282929). Conditions: HepG2 Attagene DR4 cis-reporter, mRNA transcription; actives raise or lower the signal. The procedure, abridged: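 The endpoint is DR4-element-driven reporter transcripts after 24 h chemical exposure of transfected HepG2 cells. These were measured via RT-PCR and capillary electrophoresis, and gain or loss of signal was fitted relative to DMSO controls.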

The target in assay [6] is Aryl hydrocarbon receptor (Homo sapiens) (UniProt P35869). Briefly: ATG_Ahr_CIS: Attagene CIS-FACTORIAL HepG2 Assay for human Aryl Hydrocarbon Receptor (Ahr) (AID 2282930). Conditions: HepG2 AhR cis-factorial reporter transcription; actives raise or lower the signal. In a few lines:
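HepG2, transient MRTU (cis) transfection, 24 h exposure. RNA → cDNA → PCR → 6-FAM primer extension → HpaI 2 h 37 C → CE. Fit: bidirectional, DMSO baseline.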

Assay [7] in a line: ATG_AP_1_CIS: Attagene CIS-FACTORIAL HepG2 Assay for human Activator Protein 1 (AP-1) (AID 2282931). Conditions: HepG2 Attagene cis-factorial AP-1 reporter mRNA; actives raise or lower the signal. In a few lines:
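Readout is reporter transcript level from endogenous transcription factor activity, quantified by RT-PCR with fluorescent primer extension and capillary electrophoresis. Transiently transfected HepG2 cells, 24 h exposure. Curves fitted both directions versus DMSO.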

The nature of assay [8]: ATG_AP_2_CIS: Attagene CIS-FACTORIAL HepG2 Assay for human Activator Protein 2 (AP-2) (AID 2282932). As to conditions: HepG2 AP-2 cis-reporter, Attagene transcription factor profiling; actives raise or lower the signal. In a few lines:
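Step one: transient transfection of HepG2 with reporter transcription units. Step two: 24 h chemical exposure. Step three: RNA extraction, RT-PCR, labelled fragment analysis by capillary electrophoresis; DMSO serves as baseline.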

Assay [9] in a line: ATG_BRE_CIS: Attagene CIS-FACTORIAL HepG2 Assay for human Bone Morphogenetic Protein (BMP) Response Element (BRE) (AID 2282933). As to conditions: HepG2 BMP response element reporter, Attagene transcription factor profiling; actives raise or lower the signal. The procedure, abridged:
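HepG2 cells transiently transfected with multiplexed cis-element reporter units were dosed with chemical for 24 h. Reporter mRNA was measured by RT-PCR with fluorescent labelling, HpaI digestion and capillary electrophoresis; bidirectional fitting relative to DMSO.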

For assay [10], the target named is Retinoic acid receptor alpha (Homo sapiens) (UniProt P10276). Briefly: ATG_DR5_RAR_CIS: Attagene CIS-FACTORIAL HepG2 Assay for human Retinoic Acid Receptor Alpha (RARE), DR5 submotif (AID 2282934). As to conditions: HepG2 Attagene cis-factorial RARE DR5 reporter, mRNA; actives raise or lower the signal. In a few lines:
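HepG2, transient cis-reporter transfection, 24 h exposure. mRNA readout: RT-PCR, FAM label, HpaI cut, capillary electrophoresis. DMSO baseline, gain/loss fitting.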

Assay [11] deals with Transcription factor E2F1 (Homo sapiens) (UniProt Q01094). Briefly: ATG_E2F_CIS: Attagene CIS-FACTORIAL HepG2 Assay for human E2F Transcription Factor 1 (AID 2282935). As to conditions: HepG2 Attagene cis-reporter, E2F reporter RNA transcripts; actives raise or lower the signal. The procedure, abridged: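 Total RNA from 24 h-treated, reporter-transfected HepG2 cells undergoes DNase I treatment, oligo(dT) reverse transcription, PCR and 6-FAM primer extension before capillary electrophoresis.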
Transcription factor E2F1 (Homo sapiens), sequence (Q01094 whole entry, looked up): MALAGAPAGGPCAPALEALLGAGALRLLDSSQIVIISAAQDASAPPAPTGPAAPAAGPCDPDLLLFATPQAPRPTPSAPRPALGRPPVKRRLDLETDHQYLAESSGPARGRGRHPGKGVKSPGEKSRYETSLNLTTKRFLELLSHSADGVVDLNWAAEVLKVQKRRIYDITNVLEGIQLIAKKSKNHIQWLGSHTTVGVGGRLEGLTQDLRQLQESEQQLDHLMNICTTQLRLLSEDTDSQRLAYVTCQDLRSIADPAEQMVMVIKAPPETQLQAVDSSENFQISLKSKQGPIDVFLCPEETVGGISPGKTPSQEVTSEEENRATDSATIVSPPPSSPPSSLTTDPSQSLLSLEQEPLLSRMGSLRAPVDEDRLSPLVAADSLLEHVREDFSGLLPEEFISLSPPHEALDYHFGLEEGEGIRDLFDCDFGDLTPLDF

Assay [12] in a line: ATG_E_Box_CIS: Attagene CIS-FACTORIAL HepG2 Assay for human Enhancer Box (E-box) (AID 2282936). As to conditions: HepG2 E-box cis-reporter transcription, actives raise or lower the signal. The procedure, abridged: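 DMSO served as negative control and baseline for bidirectional fitting. Human hepatoma HepG2 cells, transiently transfected with cis-reporter constructs, were dosed 24 h; reporter mRNA read by RT-PCR and capillary electrophoresis.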

The nature of assay [13]: ATG_M_61_CIS: Attagene CIS-FACTORIAL HepG2 Assay for M61 Transcription Factor (Internal Marker) (AID 2282937). Conditions: HepG2 Attagene CIS-FACTORIAL M61 internal marker reporter; actives raise or lower the signal. In a few lines: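 Readout is reporter mRNA by RT-PCR, fluorescent primer extension and capillary electrophoresis, with gain or loss fitted relative to DMSO. Transfected HepG2 cells carrying endogenous-TF-driven cis reporters were exposed to chemicals for 24 hours.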

Assay [14] in a line: ATG_EGR_CIS: Attagene CIS-FACTORIAL HepG2 Assay for human Early Growth Response 1 (EGR1) (AID 2282938). Conditions: HepG2 Attagene CIS-FACTORIAL EGR reporter mRNA; actives raise or lower the signal. The procedure, abridged: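 After 24 h compound exposure, RNA from reporter-transfected HepG2 cells was reverse-transcribed, PCR-amplified, fluorescently labelled and resolved by capillary electrophoresis. EGR1 reporter transcript changes, up or down, were fitted against DMSO, reflecting endogenous transcription-factor activity.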

Assay [15] in a line: ATG_M_19_CIS: Attagene CIS-FACTORIAL HepG2 Assay for M19 Transcription Factor (Internal Marker) (AID 2282939). As to conditions: HepG2 Attagene CIS-FACTORIAL M19 internal marker reporter; actives raise or lower the signal. In a few lines:
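HepG2 cells transiently transfected with cis-regulated multiple reporter transcription units were dosed for 24 h; reporter mRNA was quantified by RT-PCR, 6-FAM primer-extension labelling, HpaI digestion and capillary electrophoresis, with bidirectional fitting against DMSO baseline.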

A short description of assay [16]: ATG_ERE_CIS: Attagene CIS-FACTORIAL HepG2 Assay for Estrogen Response Element (ERE) (AID 2282940). Conditions: HepG2 ERE cis-reporter, Attagene RNA transcript; actives raise or lower the signal. In a few lines: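 HepG2 cells transiently transfected with cis-promoter-driven multiplexed reporter transcription units report endogenous TF activity. After 24 h compound exposure, reporter mRNA is quantified by RT-PCR with capillary electrophoresis fluorescence; bidirectional fitting versus DMSO baseline.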

The nature of assay [17]: ATG_Ets_CIS: Attagene CIS-FACTORIAL HepG2 Assay for human Erythroblast Transformation Specific (ETS) (AID 2282941). Conditions: HepG2 ETS cis-reporter transcription, actives raise or lower the signal. In a few lines: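 Human HepG2 hepatoma cells were transiently transfected with promoter-driven reporter constructs and treated for 24 hours. Reporter transcripts were quantified by RT-PCR with fluorescent primer extension; bidirectional curve fitting used DMSO as reference.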

Assay [18] has as its target Hepatocyte nuclear factor 3-beta (Homo sapiens) (UniProt Q9Y261). Briefly: ATG_FoxA2_CIS: Attagene CIS-FACTORIAL HepG2 Assay for human Forkhead box A2 (FOXA2) (AID 2282942). Conditions: HepG2 cis-reporter transcription factor activity, 24 h; actives raise or lower the signal. In a few lines:
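Endogenous transcription factor activity is captured via cis-element-driven reporter transcripts in transfected HepG2. Total RNA taken at 24 h post-dosing; labelled RT-PCR products resolved by capillary electrophoresis. Gain or loss fitted versus DMSO.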

The nature of assay [19]: ATG_FoxO_CIS: Attagene CIS-FACTORIAL HepG2 Assay for human Forkhead box O (FoxO) (AID 2282943). As to conditions: HepG2 Attagene cis-reporter, FoxO element, mRNA; actives raise or lower the signal. The procedure, abridged: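 Human hepatoma HepG2 cells carry transiently introduced reporter transcription units controlled by cis promoter elements. Chemical treatment lasted 24 h, and mRNA signal was compared with DMSO.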

Assay [20] can be described thus: ATG_GATA_CIS: Attagene CIS-FACTORIAL HepG2 Assay for human GATA Binding Protein (AID 2282944). Conditions: HepG2 GATA cis-element reporter, Attagene multiplex mRNA; actives raise or lower the signal. The procedure, abridged:
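HepG2 cells transiently transfected with multiplexed cis-element reporter units reflecting endogenous transcription factor activity; reporter mRNA measured after 24 h dosing by RT-PCR, 6-FAM labeling, HpaI digestion and capillary electrophoresis. Bidirectional fitting versus DMSO baseline.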

Results filed as inconclusive are left out. Activity calls are given as the source filed them. The calls were made as follows, unless noted: active = hit-call score of the fitted dose curve at least 0.9, where 1 is the maximum; inactive = score below 0.9.

Hepatocyte nuclear factor 3-beta (Homo sapiens), sequence (Q9Y261 whole entry, looked up): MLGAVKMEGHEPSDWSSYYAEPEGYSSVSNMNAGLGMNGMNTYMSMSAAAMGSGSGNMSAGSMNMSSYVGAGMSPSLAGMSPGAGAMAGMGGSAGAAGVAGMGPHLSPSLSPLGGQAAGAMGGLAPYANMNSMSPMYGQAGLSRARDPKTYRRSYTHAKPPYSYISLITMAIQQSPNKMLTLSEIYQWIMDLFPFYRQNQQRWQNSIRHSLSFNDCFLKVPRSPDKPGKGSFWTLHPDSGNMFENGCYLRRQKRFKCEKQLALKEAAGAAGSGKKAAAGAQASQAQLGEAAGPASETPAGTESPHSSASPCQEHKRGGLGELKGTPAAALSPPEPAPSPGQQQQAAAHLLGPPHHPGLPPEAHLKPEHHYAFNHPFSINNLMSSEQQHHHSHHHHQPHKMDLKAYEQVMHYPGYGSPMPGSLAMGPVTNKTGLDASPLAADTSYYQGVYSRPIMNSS
CCAAT/enhancer-binding protein beta (Homo sapiens), sequence (P17676 whole entry, looked up): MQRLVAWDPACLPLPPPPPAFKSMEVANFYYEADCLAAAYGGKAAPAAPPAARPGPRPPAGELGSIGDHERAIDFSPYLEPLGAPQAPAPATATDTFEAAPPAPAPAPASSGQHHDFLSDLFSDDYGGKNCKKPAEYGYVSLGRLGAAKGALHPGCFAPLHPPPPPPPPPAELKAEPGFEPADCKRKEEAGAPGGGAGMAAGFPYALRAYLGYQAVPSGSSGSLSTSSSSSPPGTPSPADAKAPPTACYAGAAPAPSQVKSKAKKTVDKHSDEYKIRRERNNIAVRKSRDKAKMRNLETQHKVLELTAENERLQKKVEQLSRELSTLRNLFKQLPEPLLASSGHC
Aryl hydrocarbon receptor (Homo sapiens), sequence (P35869 whole entry, looked up): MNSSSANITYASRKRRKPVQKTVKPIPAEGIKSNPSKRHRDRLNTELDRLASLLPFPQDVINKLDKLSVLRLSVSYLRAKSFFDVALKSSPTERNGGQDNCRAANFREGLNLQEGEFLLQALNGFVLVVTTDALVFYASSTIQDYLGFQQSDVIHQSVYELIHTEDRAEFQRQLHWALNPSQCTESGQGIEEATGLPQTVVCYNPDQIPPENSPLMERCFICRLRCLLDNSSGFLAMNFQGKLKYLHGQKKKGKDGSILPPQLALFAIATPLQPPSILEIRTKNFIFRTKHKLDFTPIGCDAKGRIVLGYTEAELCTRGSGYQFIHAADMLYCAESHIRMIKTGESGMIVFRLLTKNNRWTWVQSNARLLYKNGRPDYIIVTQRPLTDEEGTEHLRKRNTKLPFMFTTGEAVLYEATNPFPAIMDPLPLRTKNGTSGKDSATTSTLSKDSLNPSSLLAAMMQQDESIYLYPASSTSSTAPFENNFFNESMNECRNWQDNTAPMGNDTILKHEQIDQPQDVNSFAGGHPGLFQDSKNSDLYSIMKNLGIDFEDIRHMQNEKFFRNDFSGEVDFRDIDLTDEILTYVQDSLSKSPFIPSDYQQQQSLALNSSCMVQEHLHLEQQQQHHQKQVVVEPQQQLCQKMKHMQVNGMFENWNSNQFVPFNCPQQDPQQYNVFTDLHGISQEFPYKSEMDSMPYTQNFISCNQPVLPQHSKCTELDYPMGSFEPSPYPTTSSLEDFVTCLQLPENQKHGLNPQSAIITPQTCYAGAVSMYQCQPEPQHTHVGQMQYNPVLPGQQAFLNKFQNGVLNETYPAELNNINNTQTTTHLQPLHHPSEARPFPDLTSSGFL
Retinoic acid receptor alpha (Homo sapiens), sequence (P10276 whole entry, looked up): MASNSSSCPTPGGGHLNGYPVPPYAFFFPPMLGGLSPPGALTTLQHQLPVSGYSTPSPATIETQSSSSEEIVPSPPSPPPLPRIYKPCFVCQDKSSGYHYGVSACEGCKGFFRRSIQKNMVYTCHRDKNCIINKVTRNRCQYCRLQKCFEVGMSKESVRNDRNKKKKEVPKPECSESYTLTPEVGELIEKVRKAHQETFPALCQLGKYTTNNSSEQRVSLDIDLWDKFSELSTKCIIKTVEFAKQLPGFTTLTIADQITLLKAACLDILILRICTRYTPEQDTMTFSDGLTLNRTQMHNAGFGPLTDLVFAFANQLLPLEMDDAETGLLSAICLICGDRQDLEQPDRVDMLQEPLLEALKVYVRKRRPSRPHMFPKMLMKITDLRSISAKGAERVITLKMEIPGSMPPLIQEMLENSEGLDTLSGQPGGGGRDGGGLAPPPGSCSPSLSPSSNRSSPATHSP

For the compound `CCOC(OCC)OCC`, the outcome in assay [1], in [2], in assay [3], in [4], in assay [5] and in assay [7] was inactive. Further, the outcome in assay [8], in assay [9], in assay [10], in [11], in [12] and in assay [13] was inactive. The compound was classed as inactive in assay [14], in [15], in assay [16], in assay [17], in [18] and in assay [19]. Moreover, the compound was classed as inactive in [20]. Moreover, the concentration at half-maximal activity (AC50) in [6] was 31.6 µM (active).

For `OCC(O)CC(F)(F)C(F)(F)C(F)(F)C(F)(F)C(F)(F)C(F)(F)C(F)(F)C(F)(F)F` (centres undefined), the outcome in assay [1], in assay [2], in assay [3], in assay [4], in assay [6] and in assay [7] was inactive. Moreover, the compound was called inactive in [8], in [9], in assay [10], in assay [11], in assay [12] and in assay [13]. Further, the compound was called inactive in assay [14], in [15], in assay [16], in assay [18], in [19] and in assay [20]. The concentration at half-maximal activity (AC50) in assay [17] was 9.97 µM (active).

As for `CCOC(=O)CCC(C)=O`, the call in assay [1], in assay [2], in [3], in assay [4], in assay [5] and in [6] was inactive. Moreover, the compound was classed as inactive in assay [7], in assay [8], in [9], in [10], in [11] and in assay [12]. In addition, the compound was called inactive in assay [13], in [14], in assay [15], in assay [16], in assay [17] and in assay [18]. The outcome in assay [19] and in [20] was inactive.

Take `O=C(O)CCC(F)(F)C(F)(F)C(F)(F)F`: the call in assay [1], in [2], in [3], in assay [4], in assay [5] and in assay [6] was inactive. Also, the compound was called inactive in [7], in assay [8], in assay [9], in [10], in [11] and in assay [12]. In addition, the call in assay [13], in assay [14], in [15], in [16], in [17] and in [18] was inactive. In addition, the compound was classed as inactive in [19] and in assay [20].
